Laboratory results from PubChem BioAssay (Tox21).
Where “and” joins values, the source holds several entries; their conditions need not be identical. Equal values may be shown once. Inconclusive results are not listed. Where a call stands in place of a potency, no number is given. More than one record can exist for a structure, and the calls need not agree. Calls of active or inactive are those of the source. Unless noted, calls follow the shape of the dose curve; as a rule, active = well fitted curve in the direction sought with a large enough effect in the repeat runs; inconclusive = weak or mixed curves; inactive = no such curve, though single readings can be large; an effect the other way counts as inactive or inconclusive.

Experiments:
[1] = qHTS assay to identify small molecule antagonists of the androgen receptor (AR) signaling pathway using the MDA cell line in the presence of 0.5 nM R1881 - cell viability counter screen (AID 1259242); also: nearly all actives have a fitted effect of over 45% in size; also: potency is read from the fitted curve at half-maximal effect
In short: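 Cytotoxicity toward MDA-kb2 cells is measured by CellTiter-Fluor live-cell protease fluorescence after 16 hr compound exposure at 37C in the presence of 0.5 nM R1881 stimulator.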

[2] = molecular target: Androgen receptor (Homo sapiens) (UniProt P10275); experiment: qHTS assay to identify small molecule antagonists of the androgen receptor (AR) signaling pathway using the MDA cell line in the presence of 0.5 nM R1881 (AID 1259243); also: nearly all actives have a fitted effect of over 50% in size
In short: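 Steps: seed MDA-kb2 cells, incubate 5 hr at 37C; pin-transfer compounds in DMSO; add R1881 to 0.5 nM final; incubate 16 hr; add ONE-Glo, wait 30 min at room temperature; read luminescence.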

[3] = qHTS assay to identify small molecule HDAC inhibitors (AID 1259364); also: nearly all actives have a fitted effect of over 45% in size; also: potency is read from the fitted curve at half-maximal effect
In short: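 Homogeneous cell-based luminescent assay of endogenous class I/II HDAC activity; HCT-116 cells, 2 h compound exposure, 30 min HDAC-Glo development at RT.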

[4] = qHTS assay to identify small molecule HDAC inhibitors - cell viability counter screen (AID 1259365); also: series mostly up to about 92 µM; nearly all actives have a fitted effect of over 50% in size
In short: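 To flag cytotoxic hits, 1,500 wild-type HCT-116 cells per well, plated the day before, receive test compounds for 2hr at 37 C before CellTiter-Glo reagent and a luminescence read.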

[5] = qHTS assay to identify small molecule agonists of the sonic hedgehog signaling (Shh) pathway - cell viability counter screen (AID 1259366); also: nearly all actives have a fitted effect of over 50% in size; also: potency is read from the fitted curve at half-maximal effect
In short: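 Fluorescence from CellTiter-Fluor reports live cells in this counter screen. NIH/3T3-derived Gli1-Luc reporter cells receive test compounds for 24hr at 37C; reagent goes in at 23hr.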

[6] = qHTS assay to identify small molecule antagonists of the sonic hedgehog signaling (Shh) pathway - cell viability counter screen (AID 1259367); also: nearly all actives have a fitted effect of over 55% in size; also: potency is read from the fitted curve at half-maximal effect
In short: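 NIH/3T3-derived Gli1-Luc reporter cells (2,000 per well) rested 4 hr at 37 C, then received DMSO compounds plus conditioned medium. After 23 hr of treatment, CellTiter-Fluor was added for 1 hr at 37C and fluorescence read.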

[7] = qHTS assay to identify small molecule agonists of the sonic hedgehog signaling (Shh) pathway (AID 1259368; calls by dose curve;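 also: NIH/3T3-derived 3T3Gli1-Luc cells carrying a stable Gli1-driven firefly luciferase reporter; series mostly up to about 92 µM; nearly all actives have a fitted effect of over 15% in size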)
In short: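 Steps: seed 3T3 Gli1-Luc cells, incubate 4 hr at 37 C, pin-transfer compounds in DMSO alongside a positive control, incubate 24 hr, add luciferase detection reagent, wait 30 min at room temperature, read luminescence.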

[8] = qHTS assay to identify small molecule antagonists of the sonic hedgehog signaling (Shh) pathway (AID 1259369; calls by dose curve; also: nearly all actives have a fitted effect of over 45% in size; also: potency is read from the fitted curve at half-maximal effect)
In short: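 Inhibition of Shh signalling is measured as reduced Gli1-response-element firefly luciferase output in an NIH/3T3-derived stable reporter clone stimulated with conditioned medium for 24hr.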

[9] = molecular target: Estrogen receptor beta (Homo sapiens) (UniProt Q92731); experiment: qHTS assay to identify small molecule agonists of the estrogen receptor beta (ER-beta) signaling pathway (AID 1259377; active = well fitted activation curve with a large enough effect in the signal ratio in the repeat runs, not every such curve was filed as active; the % refers to the signal ratio)
In short: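 Screening used GripTite ER-beta-UAS-bla cells held in 2% charcoal-stripped FBS medium. After overnight (16 hr) compound incubation at 37C, beta-lactamase activity was detected with a FRET substrate by fluorescence.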

[10] = molecular target: Estrogen receptor (Homo sapiens) (UniProt P03372); experiment: qHTS assay to identify small molecule antagonists of the estrogen receptor alpha (ER-alpha) signaling pathway using the BG1 cell line in the presence of 0.1 nM 17-beta-estradiol (AID 1259244); also: nearly all actives have a fitted effect of over 50% in size; also: potency is read from the fitted curve at half-maximal effect
In short: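 After 5 days in hormone-depleted medium (charcoal-stripped serum, no phenol red), VM7Luc4E2 cells were seeded, incubated 24 h, then co-treated with compound and 0.1 nM (final) estradiol for 22 h before luminescence detection.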

Sequence of Androgen receptor (Homo sapiens) (P10275 whole entry, looked up): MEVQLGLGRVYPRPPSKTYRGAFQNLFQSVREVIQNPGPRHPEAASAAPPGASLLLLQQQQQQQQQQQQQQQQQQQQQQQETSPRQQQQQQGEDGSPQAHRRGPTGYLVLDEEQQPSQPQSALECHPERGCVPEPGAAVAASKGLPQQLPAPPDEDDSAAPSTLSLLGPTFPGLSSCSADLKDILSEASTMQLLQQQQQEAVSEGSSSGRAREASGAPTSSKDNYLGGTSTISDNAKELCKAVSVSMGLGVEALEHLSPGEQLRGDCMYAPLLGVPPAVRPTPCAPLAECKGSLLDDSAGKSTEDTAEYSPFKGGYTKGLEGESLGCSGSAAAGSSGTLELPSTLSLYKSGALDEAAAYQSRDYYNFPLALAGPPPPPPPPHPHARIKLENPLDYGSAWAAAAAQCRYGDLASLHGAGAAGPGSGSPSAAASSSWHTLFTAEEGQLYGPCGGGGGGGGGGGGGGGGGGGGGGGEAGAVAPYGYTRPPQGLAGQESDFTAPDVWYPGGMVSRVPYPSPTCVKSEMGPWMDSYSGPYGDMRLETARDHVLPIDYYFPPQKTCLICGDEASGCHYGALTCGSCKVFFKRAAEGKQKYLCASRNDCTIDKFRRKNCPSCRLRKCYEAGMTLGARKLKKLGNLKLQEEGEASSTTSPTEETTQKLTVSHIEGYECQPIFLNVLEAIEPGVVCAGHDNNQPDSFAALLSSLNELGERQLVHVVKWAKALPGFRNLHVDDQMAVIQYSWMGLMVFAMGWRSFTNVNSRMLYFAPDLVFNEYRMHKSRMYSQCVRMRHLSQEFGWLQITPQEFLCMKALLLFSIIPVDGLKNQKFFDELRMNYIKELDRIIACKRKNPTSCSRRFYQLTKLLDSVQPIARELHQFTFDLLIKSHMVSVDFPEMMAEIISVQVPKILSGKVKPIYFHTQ
Sequence of Estrogen receptor beta (Homo sapiens) (Q92731 whole entry, looked up): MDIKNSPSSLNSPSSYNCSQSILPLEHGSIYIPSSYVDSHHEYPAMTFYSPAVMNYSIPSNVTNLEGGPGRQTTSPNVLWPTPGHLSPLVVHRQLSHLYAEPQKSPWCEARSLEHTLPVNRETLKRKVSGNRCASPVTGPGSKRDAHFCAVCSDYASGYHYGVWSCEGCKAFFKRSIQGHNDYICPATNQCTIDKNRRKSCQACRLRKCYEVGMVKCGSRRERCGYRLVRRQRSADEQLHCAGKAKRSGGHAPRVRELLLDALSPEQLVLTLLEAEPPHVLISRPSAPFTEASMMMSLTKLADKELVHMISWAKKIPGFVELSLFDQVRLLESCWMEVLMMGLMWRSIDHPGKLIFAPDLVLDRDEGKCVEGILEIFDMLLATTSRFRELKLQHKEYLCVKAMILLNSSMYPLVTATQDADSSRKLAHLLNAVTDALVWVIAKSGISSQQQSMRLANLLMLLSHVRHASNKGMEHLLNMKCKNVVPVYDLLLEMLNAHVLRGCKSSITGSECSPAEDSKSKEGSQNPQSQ
Sequence of Estrogen receptor (Homo sapiens) (P03372 whole entry, looked up): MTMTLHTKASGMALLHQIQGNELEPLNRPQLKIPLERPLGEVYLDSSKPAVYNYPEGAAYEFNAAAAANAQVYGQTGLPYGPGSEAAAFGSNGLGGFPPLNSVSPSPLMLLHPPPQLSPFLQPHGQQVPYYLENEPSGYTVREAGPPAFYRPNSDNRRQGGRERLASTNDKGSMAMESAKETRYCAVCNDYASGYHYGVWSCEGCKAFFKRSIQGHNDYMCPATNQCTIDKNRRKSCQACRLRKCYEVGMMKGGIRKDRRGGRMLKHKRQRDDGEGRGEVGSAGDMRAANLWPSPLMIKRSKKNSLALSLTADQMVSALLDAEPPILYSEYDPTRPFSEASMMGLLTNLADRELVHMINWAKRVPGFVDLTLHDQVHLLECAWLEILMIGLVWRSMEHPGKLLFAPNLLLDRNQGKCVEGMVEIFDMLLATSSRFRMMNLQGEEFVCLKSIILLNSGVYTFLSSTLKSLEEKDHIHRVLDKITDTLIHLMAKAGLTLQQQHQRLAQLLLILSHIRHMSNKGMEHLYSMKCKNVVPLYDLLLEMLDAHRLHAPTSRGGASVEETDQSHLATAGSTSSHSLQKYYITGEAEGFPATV

Structure (SMILES)	Potency [1]	outcome [2]	Potency [3]	outcome [4]	Potency [5]	Potency [6]	outcome [7]	Potency [8]	Potency [9]	Potency [10]
O=C1CCCCC1	inactive	inactive	inactive	inactive	inactive	inactive	inactive	inactive	inactive	–
OCCOCCOCCOCCO	inactive	–	inactive	inactive	inactive	inactive	inactive	inactive	inactive	inactive
CCCCOCCO	inactive	–	inactive	inactive	inactive	inactive	–	inactive	–	inactive
CCC(=O)O	inactive	–	inactive	inactive	inactive	inactive	inactive	inactive	–	inactive
Oc1ccc(OCc2ccccc2)cc1	inactive	–	6.71 µM (active) and inactive	inactive	inactive	inactive	inactive	inactive	inactive	inactive
CCOC(=O)/C=C\C(=O)OCC	inactive	–	inactive	inactive	inactive	inactive	inactive	inactive	–	inactive
O=S(=O)(O)CCS	inactive	–	inactive	inactive	inactive	inactive	inactive	inactive	inactive	inactive
Clc1cc(Cl)c(Cl)cc1Cl	inactive	–	inactive	inactive	inactive	inactive	inactive	inactive	inactive	inactive
OCC1CCCO1 (stereo not given)	inactive	inactive	inactive	inactive	inactive	inactive	–	inactive	inactive	inactive
O=C(O)c1cc(-c2ccccc2)nc2ccccc12	inactive	inactive	–	inactive	inactive	inactive	inactive	inactive	–	–
CC1=CC[C@H]2C[C@@H]1C2(C)C	inactive	–	inactive	inactive	inactive	inactive	inactive	inactive	inactive	inactive
NCCc1ccc(O)c(O)c1	inactive	–	inactive	inactive	24.4 µM (active) and inactive	30.7 µM (active) and inactive	inactive	866 nM (active)	inactive	2.44 µM (active)
NCc1cccc(CN)c1	inactive	–	inactive	inactive	inactive	inactive	inactive	inactive	inactive	inactive
Cc1ccc(C)c(C)c1	inactive	inactive	inactive	inactive	inactive	inactive	inactive	inactive	inactive	–
CN(C)c1ccc(C(=N)c2ccc(N(C)C)cc2)cc1	48 µM (active) and 46.7 µM (active)	–	inactive	inactive	48 µM (active)	48 µM (active) and 23.4 µM (active)	inactive	2.4 µM (active) and 11.7 µM (active)	inactive	–
CC[Si](OC(C)=O)(OC(C)=O)OC(C)=O	inactive	–	inactive	inactive	inactive	inactive	inactive	inactive	–	–
C=C(C)C(=O)OCC(CC)(COC(=O)C(=C)C)COC(=O)C(=C)C	inactive	–	inactive	inactive	inactive	inactive	inactive	–	–	–
ClC1=C(Cl)C(Cl)(Cl)C(Cl)=C1Cl	inactive	–	inactive	inactive	inactive	inactive	inactive	inactive	inactive	–
OCC#CCO	inactive	–	inactive	inactive	inactive	inactive	inactive	inactive	inactive	–
CCCCCC/C=C/CCCCCCCC(=O)O	inactive	–	inactive	inactive	inactive	inactive	inactive	inactive	inactive	–
c1ccc2[nH]cnc2c1	inactive	–	inactive	inactive	inactive	inactive	inactive	inactive	–	–
C[C@@H](O)[C@H]1C(=O)N2C(C(=O)O)=C(S[C@@H]3CN[C@H](C(=O)N(C)C)C3)[C@H](C)[C@H]12	inactive	–	inactive	inactive	inactive	inactive	inactive	inactive	inactive	–
Cn1c([N+](=O)[O-])cnc1COC(N)=O	inactive	–	inactive	inactive	inactive	inactive	inactive	inactive	inactive	–
NC(=O)/N=N/C(N)=O	inactive	–	inactive	inactive	inactive	inactive	inactive	inactive	inactive	–
O=C(Oc1ccccc1)c1ccc(O)cc1	inactive	–	21.8 µM (active) and 21.7 µM (active)	inactive	inactive	inactive	inactive	inactive	–	–
OC[C@@H](O)[C@@H](O)[C@H](O)[C@@H](O)CO	inactive	–	inactive	inactive	inactive	inactive	inactive	inactive	–	–
